Measurements as given in PubChem BioAssay (Tox21).
Inconclusive results are not listed. Values without a mark were called inactive. Active and inactive are the calls of the source. Calls follow the shape of the dose curve; as a rule, active = well fitted cell-killing curve with a large enough effect in the repeat runs; inconclusive = weak or mixed curves, or effect the other way; inactive = no such curve, though single readings can be large or run the other way.

experiment: qHTS assay to identify small molecule agonists of the vitamin D receptor (VDR) signaling pathway - cell viability counter screen (AID 743224); settings: VDR-bla HEK293T viability, CellTiter-Glo luminescence, 16 h; series mostly up to 62.6 µM; activity change, negative = cytotoxicity: at the top concentration; also: nearly all actives have a fitted effect of over 50% in size
Description: U.S. Tox21 Program National Center for Advancing Translational Sciences [NCATS] NIH Chemical Genomics Center [NCGC] U.S. Environmental Protection Agency [EPA] National Institutes of Environmental Health Sciences [NIEHS] National Toxicology Program [NTP] U.S. Food and Drug Administration [FDA] Tox21 Assay Overview: The vitamin D receptor (VDR), a member of nuclear hormone receptor superfamily, plays a critical role in calcium homeostasis and bone metabolism. It is also involved in cell differentiation and growth, and thrombogenicity. […] The cytotoxicity of the Tox21 compound library against the VDR-bla cell line was tested in parallel by measuring the cell viability using CellTiter-Glo assay (Promega, Madison, WI) in the same wells.
Tox21 Assay Protocol Summary: VDR-bla cells were dispensed at 2,000 cells/6 uL/well into black wall/clear-bottom 1536-well plates using a Multidrop Combi (Thermo Fisher Scientific, Waltham, MA) dispenser. After the assay plates were incubated at a 37C and 5% CO2 for 4 h, 23 nL of compounds dissolved in DMSO, positive controls or DMSO only was transferred to the assay plate by a Pintool station (Kalypsys, San Diego, CA). The plates were incubated at 37C and 5% CO2 for 16 h. After 1 uL of LiveBLAzerTM B/G FRET substrate was added using a Bioraptr Flying Reagent Dispenser (FRD) workstation (Beckman Coulter, Indianapolis, IN, USA), the plates were incubated at room temperature for 2 h, and fluorescence intensity was measured by an Envision plate reader (PerkinElmer, Shelton, CT). For cell viability readout that measures cytotoxicity, 3 ul/well of CellTiter-Glo reagent was added into the assay plates using a FRD. After 30 min incubation at room temperature, the luminescence intensity in the plates was measured using a ViewLux (PerkinElmer) plate reader.
% is scaled to controls: 0 for no effect and ±100 for the full control effect.

Q: For `NCC(O)c1ccc(O)cc1` (stereo not given), which outcome is on record?
A: inactive

Q: For `Cc1ccc([N+](=O)[O-])cc1C`, which outcome is on record?
A: inactive

Q: With `CCCCN(CC)C(=O)SCCC` as the compound, how does the outcome read?
A: inactive

Q: With `c1ccc(-c2ccccc2)cc1` as the compound, how does the outcome read?
A: inactive

Q: For `CCCN(CCC)N=O`, which outcome is on record?
A: inactive

Q: Which outcome does the source give for `C1CC2OC2CC1C1CO1` (stereo not given) here?
A: inactive

Q: Which “activity change, negative = cytotoxicity” value does the source give for `CC(C)(C)C(O)(CCc1ccc(Cl)cc1)Cn1cncn1` (stereo not given) here?
A: -16.3%

Q: Which outcome does the source give for `CN1C(=O)CN=C(c2ccccc2)c2cc(Cl)ccc21` here?
A: inactive

Q: Which outcome does the source give for `[N-]=[N+]=[N-]` here?
A: inactive

Q: With `O=S(=O)(c1ccc(O)cc1)c1ccc(O)cc1` as the compound, how does the outcome read?
A: inactive

Q: With `c1ccc2c(c1)oc1ccccc12` as the compound, how does the outcome read?
A: inactive

Q: For `CC(C)=C[C@@H]1[C@@H](C(=O)OCc2coc(Cc3ccccc3)c2)C1(C)C`, which outcome is on record?
A: inactive

Q: For `CCCN(CCC)c1c([N+](=O)[O-])cc(C(F)(F)F)cc1[N+](=O)[O-]`, which “activity change, negative = cytotoxicity” value is on record?
A: 11%

Q: For `CCC[CH2][Sn]([Cl])([Cl])[Cl]`, which outcome is on record?
A: inactive

Q: With `CC1OC(C)OC(C)O1` (stereo not given) as the compound, how does the outcome read?
A: inactive

Q: Which outcome does the source give for `O=NN1CCCC1` here?
A: inactive

Q: Which outcome does the source give for `COCCl` here?
A: inactive

Q: For `CC(C)(C)OOC(=O)c1ccccc1`, which outcome is on record?
A: inactive

Q: Which outcome does the source give for `CCC12COCN1COC2` here?
A: inactive

Q: For `O=[N+]([O-])c1ccc([As](=O)(O)O)cc1`, which outcome is on record?
A: inactive

Q: With `CC(C)(Cl)Cl` as the compound, how does the outcome read?
A: inactive

Q: For `O=c1n(Cl)c(=O)n(Cl)c(=O)n1Cl`, which outcome is on record?
A: inactive

Q: With `C1CN2CCN1CC2` as the compound, how does the outcome read?
A: inactive

Q: Which outcome does the source give for `O=c1[nH]c2ccccc2c(=O)o1` here?
A: inactive

Q: With `CC(Br)C(=O)O` (stereo not given) as the compound, how does the outcome read?
A: inactive

Q: For `Cc1ccc(N)cc1Cl`, which outcome is on record?
A: inactive

Q: Which outcome does the source give for `CCCCCCCCCCCC#N` here?
A: inactive

Q: For `CC(C)N1C(=O)c2ccccc2NS1(=O)=O`, which outcome is on record?
A: inactive

Q: With `CC(C)OC(=O)Nc1ccccc1` as the compound, how does the outcome read?
A: inactive

Q: For `CCCCOC(=O)c1ccccc1C(=O)OCCCC`, which outcome is on record?
A: inactive

Q: With `COC(=O)NC(=S)Nc1ccccc1NC(=S)NC(=O)OC` as the compound, how does the outcome read?
A: inactive

Q: For `CC(C)C#N`, which outcome is on record?
A: inactive

Q: For `CCCC1COC(Cn2cncn2)(c2ccc(Cl)cc2Cl)O1` (stereo not given), which outcome is on record?
A: inactive

Q: For `Cc1[nH]c(=O)n(C(C)(C)C)c(=O)c1Cl`, which outcome is on record?
A: inactive

Q: Which “activity change, negative = cytotoxicity” value does the source give for `c1cc2c3c(cccc3c1)CC2` here?
A: 8.46% [at 81.1 µM]

Q: With `Nc1ccc(Cc2ccc(N)cc2)cc1` as the compound, how does the outcome read?
A: inactive

Q: Which outcome does the source give for `C[C@]12CC[C@H]3[C@@H](CC[C@@]45O[C@@H]4C(O)=C(C#N)C[C@]35C)[C@@H]1CC[C@@H]2O` here?
A: inactive

Q: Which outcome does the source give for `CCc1cccc(C)c1N(C(=O)CCl)C(C)COC` (stereo not given) here?
A: inactive

Q: For `Cc1ccc(N)cc1N`, which outcome is on record?
A: inactive

Q: For `CN(N=O)c1ccccc1`, which outcome is on record?
A: inactive
